Molecules are shown by their SMILES. Several values for one entry are separate records, joined by “and”; a condition that tells them apart may be missing. Equal entries are not always repeated. Records with an inconclusive call do not appear. Some compounds were tested as several samples or in several runs, with calls that do not always agree. Activity calls are given as the source filed them. Calls follow the shape of the dose curve; as a rule, active = well fitted inhibition curve with a large enough effect; inconclusive = small, poorly fitted or top-dose-only effect; inactive = flat fitted curve, though single readings scatter.
Potency is read from the fitted curve at half-maximal effect.

The nature of this assay: P-glycoprotein substrates identified in KB-8-5-11 adenocarcinoma cell line, qHTS therapeutic library screen (AID 1346987). Also: nearly all actives have a fitted effect of over 65% in size. To be noted: KB-8-5-11 (P-gp overexpressing) viability, CellTiter-Glo, 72 h; series mostly up to 44.5 µM. The source says:
The ATP-binding cassette transporters P-glycoprotein (P-gp) is known to limit brain penetration of many chemotherapy drugs. […] As such, we developed a high-throughput screen (HTS) to identify substrates of P-gp from a series of chemical libraries including the National Center for Advancing Translational Sciences Pharmaceutical Collection NPC, 2,816 compounds), testing a total of 10,804 compounds, most of which have known mechanisms of action. We used the CellTiter-Glo viability assay to test library compounds against the parental KB-3-1 human cervical adenocarcinoma cell line and the colchicine-selected sub-line KB-8-5-11 that over-expresses P-gp. KB-8-5-11 cells were also tested in the presence of a P-gp inhibitor (tariquidar) to assess reversability of transporter-mediated resistance. Of the tested compounds, a total of 90 P-gp substrates were identified including 55 newly identified P-gp substrates. Substrates were confirmed using an orthogonal killing assay against HEK-293 cells transfected with P-gp. As exemplars, we confirmed that […] (cyclin-dependent kinase inhibitor); AT9283, (Janus kinase 2/3 inhibitor); ispinesib (kinesin spindle protein inhibitor); gedatolisib (PKI-587, phosphoinositide 3-kinase/mammalian target of rampamycin inhibitor); GSK-690693 (AKT inhibitor); and KW-2478 (heat shock protein 90 inhibitor) were substrates , and direct ATPase stimulation was assessed. ABCG2 was also found to confer high levels of resistance to AT9283, GSK-690693 and gedatolisib, while ispinesib, AT7519 and KW-2478 were weaker substrates.
The HeLa derivative cell line, KB-3-1, and its colchicine-selected, P-gp-overexpressing subline, KB-8-5-11 were maintained in DMEM with 10% FCS and Pen/Strep with glutamine at 37 degree C in 5% CO2. For KB-8-5-11 cells, colchicine was added to the medium at a concentration of 100 ng/mL. HEK-293 cells transfected with empty vector (pcDNA) or vector containing human ABCB1 (MDR-19) or ABCG2 (R-5) have been described previously (Robey, Lin, Qiu, Chan & Bates, 2011) and were maintained in EMEM supplemented with 10% FCS, Pen/Strep and glutamine with 2 mg/ml G418 to select for the expression of the transporter. Cultures were confirmed to be free of mycoplasma infection using the MycoAlert Mycoplasma Detection Kit (Lonza, Walkersville, MD). For the screen, assay medium was identical to culture medium except for KB-8-5-11 where colchicine was excluded from the medium.
All cell lines were plated into 1536-well plates at 500 cells/well in 5 uL media. Compounds were then pinned in dose-response using a 1536-head pin tool (Kalypsis, San Diego, CA) and plates were incubated at 37 degree C in 5% CO2 for an additional 72 h. CellTiter-Glo reagent (Promega) was dispensed into the wells, incubated for 5 min and luminescence was read on a ViewLux instrument (Perkin-Elmer). Cytotoxic compounds were defined as those that yielded a curve class of -1.1, -1.2, -2.1, -2.2, -2.3, or -2.4, a maximum response of >50% and an AC50 of < 10 uM. Cherry-picked hits from screening analysis were tested with both the KB pair of cell lines, and the pcDNA (empty vector control) and MDR-19 (P-gp overexpressing) pair were tested, in the absence and presence of tariquidar.
Background: Quantitative high-throughput screening tests each substance at several concentrations.
On to `Cc1cn2cc(C(=O)N(C)CCO)cc(N[C@@H]3CCOc4cccc(C)c43)c2n1`, for which the Potency result was “inactive”.

For the molecule `CCS(=O)(=O)c1cccc(-c2cc(C(=O)NC3CCN(C)CC3)c(C)c3[nH]c4ncc(C)cc4c23)c1`, the Potency entry is “inactive”.

Take `Fc1cc(-c2cccc3ncc(-c4cnn(C5CCNCC5)c4)nc23)cc(F)c1CN1CCOCC1`: the Potency was 20.9 µM (active) and 20.6 µM (active).

With `Nc1cccc(-c2cc3c(Oc4cccc(O)c4)ncnc3[nH]2)c1`, the Potency is 20.9 µM (active).

Turning to `C[C@@H](Oc1cc(-n2cnc3ccc(CN4CCN(C)CC4)cc32)sc1C(N)=O)c1ccccc1C(F)(F)F`, the Potency is 0.118 µM (active).

For `CN(C1CCc2c(c3ccccc3n2CC(=O)O)C1)S(=O)(=O)c1ccc(F)cc1` (stereo not given), the Potency entry is “inactive”.

With `Nc1ncnc2c1c(-c1cccc(OCc3ccccc3)c1)cn2C1CC(CN2CCCC2)C1` (stereo not given), the Potency was 16.6 µM (active) and 6.51 µM (active).

Regarding `COc1ccc(-n2nc(C(N)=O)c3c2C(=O)N(c2ccc(N4CCCCC4=O)cc2)CC3)cc1`, the Potency entry is “inactive”.

In the case of `O=C(O)C1(Cc2cccc(Nc3nccs3)n2)CCC(Oc2cccc(Cl)c2F)CC1` (stereo not given), the Potency was 0.411 µM (active).

With `CN1CCC(CNc2ccc3ncc(-c4cccc(OC(F)(F)F)c4)n3n2)CC1`, the Potency was 13.2 µM (active) and 18.4 µM (active).

Regarding `COC(=O)[C@]12CCC(C)(C)C[C@@H]1[C@@H]1C(=O)C=C3[C@@]4(C)C=C(C#N)C(=O)C(C)(C)[C@@H]4CC[C@@]3(C)[C@]1(C)CC2`, the Potency was 0.743 µM (active).

`CC(=O)OCC(=O)[C@@]1(O)[C@H](C)C[C@H]2[C@@H]3C=C(C)C4=Cc5c(cnn5-c5ccccc5)C[C@]4(C)[C@@H]3[C@@H](O)C[C@@]21C`: the Potency result was “inactive”.

For the molecule `CC[C@@H]1C(=O)N(C)c2cnc(Nc3ccc(C(=O)NC4CCC(N5CCN(CC6CC6)CC5)CC4)cc3OC)nc2N1C(C)C` (stereo not given in full), the Potency is 372 nM (active) and 326 nM (active) and 231 nM (active).

On to `COC(=O)Nc1ccc(-c2nc(N3CCOCC3)c3cnn(C4CCN(Cc5cccnc5)CC4)c3n2)cc1`, for which the Potency was 148 nM (active) and 920 nM (active).

For the molecule `Nc1nc(Nc2ccc(S(N)(=O)=O)cc2)nn1C(=O)c1c(F)cccc1F`, the Potency is 10.5 µM (active) and 7.31 µM (active).

For `Cn1c2ccccc2c2c3c(c4c5ccccc5n(CCC#N)c4c21)CNC3=O`, the Potency is 5.8 µM (active).

Turning to `Cc1ccc2nc(NC(=O)CSc3nc4c(c(=O)n3-c3ccccc3)SCC4)sc2c1`, the Potency result was “inactive”.

With `CC(C)Nc1cc(C(F)(F)F)cc2nc(NC(=O)c3cccnc3)nn12`, the Potency result is “inactive”.

For `CCCCOc1c(C(=O)c2c(F)cc(C)cc2F)cnc2n[nH]cc12`, the Potency entry was “inactive”.

With `Nc1nc(-c2nn(Cc3ccccc3F)c3ncccc23)nc(N)c1N1CCOCC1`, the Potency result was “inactive”.

For `CC(C)(C)c1cc(C(C)(C)C)c(NC(=O)c2c[nH]c3ccccc3c2=O)cc1O`, the Potency result was “inactive”.

Turning to `CCN(CC)CCNC(=O)c1ccc2nc(-c3ccccc3)c(-c3ccc(CN4CCC(n5c(=O)[nH]c6ccccc65)CC4)cc3)nc2c1`, the Potency is 3.72 µM (active).

For the molecule `CC(C)(C)NC(=O)[C@H]1CN(Cc2cccnc2)CCN1C[C@@H](O)C[C@@H](Cc1ccccc1)C(=O)N[C@H]1c2ccccc2C[C@H]1O`, the Potency was 23.5 µM (active).

For the molecule `CCOc1cc2ncc(C#N)c(Nc3ccc(F)c(Cl)c3)c2cc1NC(=O)C=CCN(C)C`, the Potency is 10.5 µM (active).

For `CN1CC[C@@H](c2c(O)cc(O)c3c(=O)cc(-c4ccccc4Cl)oc23)[C@@H](O)C1`, the Potency is 0.209 µM (active).

As to `CC[C@@H]1C(=O)N(C)c2cnc(Nc3ccc(C(=O)NC4CCN(C)CC4)cc3OC)nc2N1C1CCCC1`, the Potency was 0.418 µM (active).

Take `CC1(C)CCC(c2ccc(Cl)cc2)=C(CN2CCN(c3ccc(C(=O)NS(=O)(=O)c4ccc(N[C@H](CCN5CCOCC5)CSc5ccccc5)c(S(=O)(=O)C(F)(F)F)c4)cc3)CC2)C1`: the Potency result is “inactive”.

As to `COc1cc(=C2C=c3ccccc3=N2)[nH]c1=Cc1[nH]c(C)cc1C`, the Potency was 2.96 µM (active).

Regarding `COc1ccc2c(c1)CC[C@@H](CN(C)CC(=O)O)[C@H]2c1ccccc1`, the Potency is 1.66 µM (active) and inactive.

`CS(=O)(=O)N1CCN(Cc2cc3nc(-c4cccc5[nH]ncc45)nc(N4CCOCC4)c3s2)CC1`: the Potency is 2.91 µM (active).

Turning to `CN(C)CC=CC(=O)Nc1cc2c(Nc3ccc(F)c(Cl)c3)ncnc2cc1O[C@H]1CCOC1`, the Potency was 9.35 µM (active).

For the molecule `CN(C)Cc1c(C(=O)NCCOc2ccc(C(=O)NO)cc2)oc2ccccc12`, the Potency is 7.43 µM (active) and 4.61 µM (active).

Consider `Cc1cc(Nc2cc(NC(=O)c3c(Cl)cccc3Cl)ccn2)nc(N)n1`, for which the Potency was 935 nM (active) and 1.16 µM (active).

Regarding `CCN1CCN(CC(=O)Nc2ccc(-c3cccc4c(=O)cc(N5CCOCC5)oc34)c3sc4ccccc4c23)CC1`, the Potency was 2.96 µM (active).

Take `C#Cc1cccc(Nc2ncnc3cc(OC)c(OCCCCCCC(=O)NO)cc23)c1`: the Potency is 10.5 µM (active) and 14.6 µM (active).

Consider `CC1=C(CO)C(=O)O[C@@H]([C@@H](C)[C@H]2CC[C@H]3[C@@H]4C[C@H]5O[C@]56[C@@H](O)C=CC(=O)[C@]6(C)[C@@H]4CC[C@]23C)C1`, for which the Potency was 1.18 µM (active).

For `CC(O)C1C(=O)N2C(C(=O)O)=C(SC3CNC(C(=O)N(C)C)C3)C(C)C12` (stereo not given), the Potency entry is “inactive”.

Turning to `C=CC(=O)Nc1cccc(Oc2nc(Nc3ccc(N4CCN(C)CC4)cc3)ncc2Cl)c1`, the Potency was 3.32 µM (active) and 7.31 µM (active).

In the case of `CC(C)c1cnn2c(NCc3ccccc3)cc(N[C@@H](CO)[C@H](O)CO)nc12`, the Potency is 1.18 µM (active) and 4.61 µM (active).

`CN1CCN(Cc2ccc(NC(=O)Nc3ccc(Oc4cc(NC(=O)C5CC5)ncn4)cc3)cc2C(F)(F)F)CC1`: the Potency is 5.8 µM (active).

The values are drawn from PubChem BioAssay (NCATS).
